We go through 16 compounds from PubChem BioAssay (NCATS).

Records with an inconclusive call do not appear. Calls of active or inactive are those of the source. Unless noted, calls come from the whole dose curve; as a rule, active = well fitted curve in the direction sought with a large enough effect; inconclusive = small, poorly fitted or top-dose-only effect, or another doubt; inactive = no such curve, though single readings can be large; an effect the other way counts as inactive or inconclusive. Square brackets hold non-standard residues; d marks the D form. Peptide text beside a SMILES is read from it. ξ: configuration not given here. ξL = CC(C)CC(N)C(=O)O

Test [1] is described as follows: Panc-1005 Cancer Cell Toxicity qHTS against the NCATS CANVASS Library (AID 1347349). Note: nearly all actives have a fitted effect of over 60% in size. Note: potency is the fitted concentration of half-maximal effect. The method, boiled down:
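Quantitative HTS format: an 11-concentration series was applied to 1000 cells/well following a 4-hour attachment. Cultures ran 72 hours before ATP luminescence detection by CellTiter-Glo.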
(Quantitative high-throughput screening tests each substance at several concentrations.)

The nature of test [2]: A2780 Cisplatin Sensitive Ovarian Cancer Cell Toxicity qHTS against the NCATS CANVASS Library (AID 1347353). Note: nearly all actives have a fitted effect of over 60% in size. Note: potency is the fitted concentration of half-maximal effect. The method, boiled down:
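Seventy-two-hour exposure of cisplatin-sensitive A2780 ovarian cells to an 11-concentration qHTS series; cytotoxicity is inferred from loss of ATPLite luminescence. Bortezomib titration served as positive control.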

Test [3] is described as follows: HEK-293 Cancer Cell Toxicity qHTS against the NCATS CANVASS Library (AID 1347355). Note: nearly all actives have a fitted effect of over 65% in size. Note: potency is the fitted concentration of half-maximal effect. The gist of the method: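 qHTS cytotoxicity: compounds tested in 11 concentrations on 1000 seeded cells per well over 72 h; bortezomib served as control; signal from CellTiter-Glo luminescence.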
Test [4] can be described thus: qHTS for Hypoxia signaling pathway (HIF-1) antagonists against the NCATS CANVASS Library (AID 1347374).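 For activity change, negative = inhibition: HRE-bla ME-180 cells stimulated with cobalt chloride to stabilize HIF-1alpha; % is set by controls: 0 for no effect and ±100 for the full control effect.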 Note: nearly all actives have a fitted effect of over 60% in size. Note: potency is the fitted concentration of half-maximal effect. The method, boiled down: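 HRE-bla ME-180 cells (2,000/well, 0.5% dialyzed FBS) were pre-incubated 5 h, then given an 11-point compound series plus CoCl2 (60 uM solution as added) for 17 h at 37C. CCF4 β-lactamase read (ex 405, em 460/530 nm) after 2 h at RT.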
Test [5] in a line: qHTS for Activators of p53 Stress Response Pathway screened against the NCATS CANVASS Library (AID 1347388). Note: 0% is about no effect. The gist of the method:
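p53RE-bla HCT-116 cells (4000/well) were plated 5 h at 37C, exposed to compounds for 16 h at 37C over an 11-point concentration series, then loaded with CCF4 for 2 h at room temperature; 460/530 nm emission ratio read.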

Test [6] in a line: Vero-766 cells viability qHTS against the NCATS CANVASS Library: Counterscreen for Zika virus inhibition assay (AID 1347394). Note: nearly all actives have a fitted effect of over 60% in size. Note: potency is the fitted concentration of half-maximal effect. The gist of the method:
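CellTiter-Glo luminescence, lower signal indicating cytotoxicity. Vero 766 cells without Zika virus, 1000 cells/well, plated overnight, then treated 72 h at 37C across an 11-point series.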

A short description of test [7]: DH5-alpha competent E. coli microbial cell viability qHTS against the NCATS CANVASS Library (AID 1347377). Conditions: outcome: dose series up to 46.1 µM unless noted. The method, boiled down:
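Cell viability of competent DH5-alpha E. coli is scored from ATP content by luminescence. Cells sit overnight at 37C with compound across an 11-point concentration series.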

Test [8] is described as follows: SDT Cancer Cell Toxicity qHTS against the NCATS CANVASS Library (AID 1347365). Note: nearly all actives have a fitted effect of over 60% in size. The method, boiled down:
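Dispense 500 SDT cells per well; pin-transfer compounds; incubate 72 hr at 37C, 5% CO2, 95% RH; add CellTiterGlo and read luminescence.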

In test [9] the target is Cytochrome P450 3A4 (Homo sapiens) (UniProt P08684). The test can be described thus: qHTS Assay for Activators of Cytochrome P450 3A4 (AID 885). Note: nearly all actives have a fitted effect of over 65% in size. The method, boiled down: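 20nM CYP3A4 + 25uM Luciferin-PPXE (=KM), 200mM KPO4; cpd 10 min RT; NADPH regen, 60 min RT; stop w/ detection buffer, 20 min; luminescence. Normalized to 57 uM ketoconazole.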
The nature of test [10]: Confirmation and Secondary Assay for Modulators of Hemoglobin Beta Chain Splicing at IVS2 654 locus (AID 910).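 Note: per-well total GFP intensity by laser scanning cytometry after 2-day treatment; % of control where 0% means no effect.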 The gist of the method:
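HeLa cells stably carrying EGFP interrupted by mutant beta-globin IVS2-654 intron (CMV-driven) were treated with compound for 2 days at 37C; corrected splicing was scored as total peak GFP intensity per well (488 nm excitation, 500-520 nm emission).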

Test [11] can be described thus: Confirmation and Secondary Assay for Modulators of Hemoglobin Beta Chain Splicing at IVS2 705 locus (AID 930).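 Note: HeLa cells stably expressing the EGFP-705 splicing reporter; GFP fluorescence per well restored by corrected splicing of the IVS2-705 intron in EGFP; % of control where 0% means no effect.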 The method, boiled down:
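First, HeLa EGFP-705 cells are seeded at 500/well in Optimem with 2% FCS and left overnight. Next, compound or DMSO is added for 2 days. Finally wells are laser-scanned and total peak GFP intensity scored.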

The nature of test [12]: qHTS to identify inhibitors of the type 1 interferon - major histocompatibility complex class I in skeletal muscle: primary screen against the NCATS Mechanism Interrogation Plate v5.0 (MIPE) Libary (AID 1347411). Note: potency is the fitted concentration of half-maximal effect; nearly all actives have a fitted effect of over 65% in size. The method, boiled down:
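Cells were genome-edited human myoblasts carrying a HiBit tag on endogenous HLA-B. They were treated with IFN-beta (4.0 ng/ml) and titrated compounds (top 46 uM) for 24 hrs before lytic HiBiT detection.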

For test [13], the target named is Glutathione peroxidase 1 (Homo sapiens) (UniProt P07203). The test can be described thus: Primary qHTS Assay for Inhibitors of Recombinant Selenoprotein Glutathione Peroxidase 1 (GPX1) (AID 1845191). Note: nearly all actives have a fitted effect of over 65% in size. The method, boiled down: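 Recombinant GPX1 (10 nM final) was preincubated with compound for 30 min at room temperature, then reacted with 1 mM GSH, 0.5 mM CHP, 0.5 mM NADPH and 100 nM glutathione reductase; NADPH fluorescence (340/450 nm) was read at 0 and 15 min.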

The nature of test [14]: qHTS drug screen for cell cycle checkpoint inhibitors in PARPi-resistant BRCA-mutant ovarian cancer cell lines. (AID 1963452; calls by dose curve). Conditions: PEO1/OlaR viability, CellTiter-Glo luminescence, 96 h, stronger effect = lower value. The method, boiled down: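 PEO1, PEO4 and PEO1/OlaR ovarian cancer cells, 600 per well, exposed 96 h at 37C to a dilution series. Viability read by CellTiter-Glo luminescence, normalized to DMSO and empty wells; activity summarized as Z-AUC.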

A short description of test [15]: qHTS assay to identify inhibitors of the type 1 interferon - major histocompatibility complex class I in skeletal muscle: Counter screen cell viability and HiBit confirmation (AID 1347412). For activity change, negative = inhibition: % is set by controls: 0 for no effect and ±100 for the full control effect. Note: nearly all actives have a fitted effect of over 60% in size. Note: potency is the fitted concentration of half-maximal effect. The following applies: iHSKM muscle cells + IFN-b, HiBiT or CellTiter-Glo, 24 h. The method, boiled down:
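Duplicate plates, pinned identically: one read for HiBiT-tagged endogenous HLA-B luminescence, the other for ATP-content viability via CellTiter Glo. Cells were genome-engineered human myoblasts given 4 ng/ml IFN-b; compounds 12-pt, 1:3 from 46 uM final; 24 hr exposure.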

Sequence of Glutathione peroxidase 1 (Homo sapiens) (P07203 whole entry, looked up): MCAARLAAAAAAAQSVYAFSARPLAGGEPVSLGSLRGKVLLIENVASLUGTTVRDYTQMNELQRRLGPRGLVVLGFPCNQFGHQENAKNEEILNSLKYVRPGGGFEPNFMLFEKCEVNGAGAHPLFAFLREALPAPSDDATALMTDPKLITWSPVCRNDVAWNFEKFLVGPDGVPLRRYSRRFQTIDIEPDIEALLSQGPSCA
Sequence of Cytochrome P450 3A4 (Homo sapiens) (P08684 whole entry, looked up): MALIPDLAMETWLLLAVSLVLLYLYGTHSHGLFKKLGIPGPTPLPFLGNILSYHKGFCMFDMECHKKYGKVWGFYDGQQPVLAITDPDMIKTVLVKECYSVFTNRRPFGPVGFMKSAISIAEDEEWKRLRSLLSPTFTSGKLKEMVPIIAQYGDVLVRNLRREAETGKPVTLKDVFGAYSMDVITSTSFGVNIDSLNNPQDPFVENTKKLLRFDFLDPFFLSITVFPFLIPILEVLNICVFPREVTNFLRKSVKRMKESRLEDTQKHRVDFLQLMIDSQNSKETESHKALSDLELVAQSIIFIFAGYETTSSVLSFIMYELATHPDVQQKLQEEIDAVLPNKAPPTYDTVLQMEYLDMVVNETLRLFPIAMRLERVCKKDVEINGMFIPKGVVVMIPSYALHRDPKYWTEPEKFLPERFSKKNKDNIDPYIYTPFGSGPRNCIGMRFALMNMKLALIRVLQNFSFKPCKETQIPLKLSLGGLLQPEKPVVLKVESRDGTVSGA

Consider `C=C(C)C(=O)O[C@H]1C[C@@]2(C)OC(=CC2=O)/C(C)=C\[C@H]2OC(=O)C(=C)[C@H]12`, for which the Potency is 1.88 µM (active) in test [1]; 0.662 µM (active) in test [2]; 1.05 µM (active) in [3]; 1.67 µM (active) in test [4]; 13.2 µM (active) in [6]. For the same compound, the Potency result in test [5] was “inactive”.
As for `O=c1cc(-c2ccc(O)cc2)oc2cc(O)c([C@@H]3OC(CO)[C@H](O)[C@@H](O)[C@H]3O)c(O)c12` (some centres undefined), the Potency entry in test [2] and in test [5] was “inactive” throughout. Also, the outcome in [7] was inactive.
Turning to `CN1CC[C@@]23c4ccccc4N[C@@H]1[C@@]21CCN(C)[C@@H]3Nc2ccccc21`, the Potency result in test [3], in test [8], in [5] and in test [6] was “inactive” in each case. Further, the outcome in test [7] was inactive.
Take `COC(=O)c1cccc2oc(-c3cccc4oc(-c5c(C)cccc5O)nc34)nc12`: the Potency in [2] was 3.32 µM (active).
With `CC[C@@H](C)[C@H]1NC(=O)C(CC(C)C)NC(=O)[C@@H](CC(C)C)NC(=O)[C@H](Cc2c[nH]c3ccccc23)NC(=O)CNC(=O)[C@@H](CC(N)=O)NC1=O` (stereo partly drawn) (cyclo(GW[dL][ξL][dI][dN])), the Potency entry in test [2] was “inactive”. The Potency in [3] is 11.8 µM (active). In addition, in test [7], the result was inactive.
Regarding `O=C1CC(c2ccc(O)cc2)Oc2ccccc21` (centres undefined), the Potency entry in test [9], in [4] and in test [6] was “inactive” throughout. The call in test [10] and in test [11] was inactive.
As to `CC1(C)CC[C@]2(CO)CC[C@]3(C)C(=CCC4[C@@]5(C)CC[C@H](O)C(C)(C)C5CC[C@]43C)C2C1` (some centres undefined), the Potency entry in test [8], in test [4] and in [5] was “inactive” throughout. Moreover, the result in [7] was inactive.
With `COc1ccc([C@@H]2c3cc4c(cc3C(=O)C(C)C2C)OCO4)cc1OC` (some centres undefined), the Potency entry in [2], in [3], in [8], in [4] and in [5] was “inactive” each time.
As for `C=C[C@]1(C)CC[C@@H]([C@H](C)C(=O)CC=C(C)C)O1`, the Potency entry in test [3], in test [8], in [5] and in [6] was “inactive” in each case. For the same compound, in [7], the result was inactive.
Take `CN1C(=O)C(=O)N2C(=C[C@]3(c4c[nH]c5ccccc45)c4ccccc4N[C@H]23)C1=O`: the Potency entry in [2], in [3], in test [8] and in test [4] was “inactive” in each case. The compound was called inactive in [7].
With `CC(C)=CCCC(C)(O)[C@H]1CC=C(C)C(O)C1` (some centres undefined), the Potency result in test [8], in test [4], in test [5] and in test [6] was “inactive” in each case. Besides, in test [7], the compound was classed as inactive.
As for `COC(=O)[C@@]12Oc3cccc(O)c3C(O)=C1C(=O)C[C@H](C)[C@H]2O`, the Potency result in test [2], in test [8] and in test [6] was “inactive” in each case.
On to `COC1C(C)OC(OCC23C[C@@H]4[C@H](C)CC[C@H]4C4(C=O)CC2C=C(C(C)C)C34C(=O)O)[C@@H](O)[C@H]1O` (some centres undefined), for which the Potency entry in test [3], in [8], in [5] and in [6] was “inactive” each time. In test [7], the compound was classed as inactive.
Take `C=C(Cl)[C@](Cl)(CBr)CC[C@@H](Br)C(C)(C)Cl`: the Potency in [1] is 3.75 µM (active); in [3] it was 9.35 µM (active). The result in test [7] was inactive.
On to `C[C@@]1(CCC(=O)Nc2c(O)ccc(C(=O)O)c2O)C(=O)C=C[C@]23C[C@H]4C[C@H](O[C@@]4(C)C2)C31` (some centres undefined), for which the Potency result in test [1], in [2], in [8] and in [5] was “inactive” throughout.
On to `O=C(/C=C/C#Cc1cccc(NS(=O)(=O)c2ccccc2)c1)NO`, for which the Potency in test [12] was 2.55 µM (active); in [15] (HiBiT), 6.25 µM (active). Further, the Potency entry in test [13] is “inactive”. Moreover, the Z-AUC was -0.732 (inactive) in test [14], -0.336 in test [14] (measured here: PEO1 parental Z-AUC) and -0.647 in [14] (measured here: PEO4 Z-AUC). Also, the activity change, negative = inhibition in test [15] (Viability, at 45.9 µM (top of the series)) was -1.87% (inactive).
